A selection: hits, their analogues and other compounds. The true share with any hit is near 1.2%.
Glyco luc inh – increase of ERlucT glycosylation luciferase signal, primary screen, N-linked glycosylation inhibitor project, D54 ERlucT cells, luminescence, set 2 | D54 ERlucT glycosylation luciferase reporter, 24 h; percent of 100 nM tunicamycin response | reporter increase, % at 12.5 µM | 360,000 tested, 0.23% active;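 active = mean luciferase reporter signal, scaled so untreated is 0 and the glycosylation-blocking control 100, at or above a set limit in every replicate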;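 note: luciferase carries N-glycosylation sites so blocking glycosylation raises the light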
RAD54 inh – inhibitors of human RAD54 branch migration, primary screen, biochemical, fluorescence, single point; DNA repair and recombination protein RAD54-like (Homo sapiens), Q92698; RAD54 Holliday junction branch migration, FAM/BHQ fluorescence; inhibition, % at 10.4 µM; 360,000 tested, 0.14% active; AID 602329, 2012;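 active = mean normalized replicate activity at least 40 and at least half of replicates scoring 40 or more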;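 note: inhibitors cause a drop in the FAM fluorescence signal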
CASP6 VEID inh – human caspase-6 inhibitors, primary screen, biochemical, VEID-R110 fluorescence, single point, set 2; P55212; purified caspase-6, Z-VEID-R110 cleavage fluorescence; inhibition, % at 12.5 µM; 350,000 tested, 0.53% active; AID 686996, 2013;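 active = mean inhibition across replicates at least about 35%, with every replicate also reaching that limit, limit read from the data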
NSD2 inh – NSD2 histone methyltransferase inhibitors, primary screen, biochemical, AlphaScreen, single concentration, set 2. NSD2 peptide methylation, 120 min. AID 743445, 2014. inhibition, % at 12.5 µM. 310,000 tested, 0.54% active; in the data active = inhibition above about 50%
RAD52 anneal inh – RAD52 DNA annealing inhibitors, primary screen, biochemical, FRET, single point, set 2. recombinant RAD52 DNA annealing, FRET fluorescence. inhibition, % at 18.7 µM. 360,000 tested, 0.46% active;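 active = every replicate showing at least 50% inhibition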
Target sequence (P43351 whole entry, looked up): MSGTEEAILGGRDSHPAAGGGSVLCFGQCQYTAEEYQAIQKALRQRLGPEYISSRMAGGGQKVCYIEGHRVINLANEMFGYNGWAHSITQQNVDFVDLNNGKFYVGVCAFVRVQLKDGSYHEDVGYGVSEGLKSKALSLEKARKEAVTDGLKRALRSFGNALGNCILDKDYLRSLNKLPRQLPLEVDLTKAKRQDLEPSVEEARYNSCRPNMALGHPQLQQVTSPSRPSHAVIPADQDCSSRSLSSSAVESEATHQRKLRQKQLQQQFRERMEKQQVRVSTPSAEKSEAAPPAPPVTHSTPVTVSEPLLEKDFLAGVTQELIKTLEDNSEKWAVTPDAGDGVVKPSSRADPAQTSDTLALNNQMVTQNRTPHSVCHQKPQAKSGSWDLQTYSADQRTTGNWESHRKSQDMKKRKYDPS
Numbers stand for hits; – = inactive; ? = inconclusive; · = not tested or not shown; ! = a repeat was not active.

SMILES	Glyco luc inh	RAD54 inh	CASP6 VEID inh	NSD2 inh	RAD52 anneal inh
O=C(C[C@@H]1CC[C@H]2[C@@H](COC[C@H](O)CN2CCc2ccccc2)O1)NCc1ccccc1	·	–	·	·	–
C[C@H](CO)N1C[C@H](C)[C@@H](CN(C)Cc2ccc(-c3ccccc3)cc2)Oc2ccc(NC(=O)NC3CCCCC3)cc2C1=O	·	–	–	·	89
CCOCCCNC(=O)c1cc2c(=O)n(CC)c3ccccc3c2s1	40.5	–	–	–	–
COc1cc(-c2noc(C)c2-c2ccc3[nH]ccc3c2)cc(OC)c1OC	48	–	·	·	·
CCOc1ncccc1C(=O)N1CCN(c2cc(Cl)ccc2C)CC1	30.2	·	–	–	–
COc1nc(-c2ccccc2)ncc1S(=O)(=O)c1ccccc1	–	·	–	–	–
CN(C)CC(=O)N1CCCCN2[C@H](CO)[C@H](c3ccc(/C=C/c4ccccc4)cc3)[C@@H]2C1	·	–	–	·	55
O=C1c2cc(CO)cc(O)c2C(=O)c2c(O[C@@H]3OC(CO)[C@@H](O)[C@@H](O)[C@@H]3O)cccc21 (stereo not given in full)	–	?	–	·	–
O=C(/C=C/c1ccco1)Nc1cc(Cl)ccc1C(=O)O	–	–	·	–	·
O=C(Nc1ccc(F)cc1)N1C[C@@H]2[C@H](c3ccccc31)[C@@H](CO)N2C(=O)c1ccccc1F	·	–	–	·	–
O=C(Nc1cccc(NC(=O)c2cccs2)c1)c1ccc([N+](=O)[O-])o1	59.3	–	–	·	–
CC(=O)NN1C(=O)/C(=C\c2ccc(Br)o2)SC1=S	–	·	50.5	–	–
O=C(c1ccc2c(c1)OCO2)N1CC(=O)N2[C@@H](CO)[C@H](c3ccc(C#Cc4ccccc4)cc3)[C@@H]2C1	·	·	–	·	–
CO[C@H]1CC[C@@H]2CCOc3ccc(C#N)cc3C(=O)N(C)C[C@@H](OC)[C@@H](C)C(=O)N(C)C[C@H]1O2	·	–	–	·	–
c1ccc(N=Nc2ccc3cccccc2-3)cc1	26	–	–	–	–
COc1ccc2c3c([nH]c2c1)[C@@H](CO)NCC31CCN(C(=O)Nc2ccc(F)cc2)CC1	·	·	–	·	–
Cc1ccc(-n2nnnc2SCC(=O)NC2CC2)cc1C	–	–	57	·	–
C[C@@H]1CN([C@@H](C)CO)S(=O)(=O)c2ccc(C#CC3(O)CCCC3)cc2O[C@@H]1CN(C)C(=O)c1cccnc1	·	–	–	·	–
C[C@@H]1CN([C@@H](C)CO)C(=O)c2cc(C#Cc3ccccc3F)cnc2O[C@H]1CN(C)C(=O)Cc1cccnc1	·	–	–	·	–
CCCCn1c(SCC(=O)N2CCCC2)nc2c1c(=O)n(C)c(=O)n2C	–	–	·	–	·
C[C@@H]1CN([C@@H](C)CO)C(=O)CCCn2cc(nn2)CO[C@@H]1CN(C)Cc1ccc(C(=O)O)cc1	·	·	–	·	–
CN(C)CC#Cc1ccc([C@@H]2[C@H](CO)N3CCCCN(CC4CC4)C[C@@H]23)cc1	·	–	–	·	58
Cn1cc(C(=O)N/N=C/C(Br)=C/c2ccccc2)ccc1=O	25	·	–	–	–
O=C(CSc1cn(CCNC(=O)c2ccccc2F)c2ccccc12)NCC1CCCO1 (stereo not given)	–	–	–	–	–
O=C(NN1C(=O)/C(=C/c2ccc(O)c(O)c2)SC1=S)c1ccccc1	–	–	44.9	·	–
SMILES	Glyco luc inh	RAD54 inh	CASP6 VEID inh	NSD2 inh	RAD52 anneal inh
C[C@@H]1CCCCO[C@@H](CN(C)C)[C@@H](C)CN([C@@H](C)CO)C(=O)c2cc(NC(=O)C3CCCCC3)ccc2O1	·	–	–	·	–
N#C/C(=C/c1cccn1-c1cccc(C(=O)O)c1)c1ccc(Cl)cc1	–	·	84.1	·	–
CCOc1ccc(NC(=O)CN(C)C(=O)c2cc(C)nc3ccccc23)cc1OCC	–	–	37.5	–	–
COc1ccc(OC)c(NC(=O)CSc2sc3c(O)cc(=O)[nH]c3c2C#N)c1	–	–	43	·	–
CCN(CC(=O)Nc1ccc(NC(C)=O)cc1)C(=O)/C=C/c1cn(-c2ccccc2)nc1-c1cccs1	–	–	–	–	–
Cc1ccc(S(=O)(=O)Nc2ccc3c(c2)C(=O)N([C@@H](C)CO)C[C@H](C)[C@@H](CN(C)Cc2ccccc2)O3)cc1	·	–	–	·	–
COc1ccc(NC(=O)N2C[C@@H]3N[C@H](C2)C3c2ccc(-c3cccc(OC)c3)cc2)cc1 (stereo not given in full)	·	·	–	·	54!
O=C(O)c1ccc(NC2=C(n3nnc4ccccc43)C(=O)c3ccccc3C2=O)cc1	–	·	82.6	·	–
O=[N+]([O-])c1ccc2nc(-c3ccccc3[N+](=O)[O-])[nH]c2c1	–	·	38	–	–
C[C@H](CO)N1C[C@H](C)[C@@H](CN(C)Cc2ccc(-c3ccccc3)cc2)Oc2ccc(NC(=O)CCCN(C)C)cc2C1=O	·	–	–	·	–
CCCC(=O)N1CCC2(CC1)CN(C(=O)C1CC1)[C@@H](CO)c1[nH]c3cc(OC)ccc3c12	·	·	–	·	–
Cc1noc(C)c1NC(=O)Nc1ccc2c(c1)CC(=O)N([C@@H](C)CO)C[C@@H](C)[C@H](CN(C)C(=O)Nc1ccc3c(c1)OCO3)O2	·	–	–	·	–
CN=c1sc2c(n1C)C(=O)c1ccccc1C2=O	–	·	63.0	·	–
CN(C)c1ccc(C=c2c3ccccc3n3c2cc(-c2ccccc2)[n+]3C)cc1	?	·	–	–	–
C[C@H](CO)N1C[C@H](C)[C@H](CN(C)S(C)(=O)=O)Oc2ccc(NC(=O)Nc3ccc4c(c3)OCO4)cc2C1=O	·	–	–	·	–
Cc1ccc(S(=O)(=O)N[C@H]2CC[C@H](CCNC(=O)C3CCCCC3)O[C@H]2CO)cc1	·	–	–	·	–
CO[C@H]1CN(C)C(=O)c2cc(NC(=O)Nc3cc(F)ccc3F)ccc2OC[C@H](C)N(C)C[C@H]1C	·	–	·	·	–
